Among the data in PubChem BioAssay (NCI) are growth values, retold here.

This is part of a sample that, as a whole, favours compounds with a hit. Of some 83,000 tested, about 20% had one in any assay.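 Activity criterion: percent growth below 10, measured after cells in 96-well plates were exposed to a single compound concentration for 48 hours.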 A number with no mark means an inactive call. Calls of active or inactive are those of the source.

What all share (test): NCI-60 one-dose screen, 48 h (100 = growth as untreated, 0 = no growth, -100 = all killed)
The test system of one assay is SK-MEL-2 melanoma. As to conditions: 10 µM unless noted.
The test system of a further assay is EKVX NSCLC. As to conditions: 10 µM unless noted.
The next assay deals with SN12C renal. As to conditions: 10 µM unless noted.
The test system of another assay is UO-31 renal. As to conditions: 10 µM unless noted.
In the next assay the test system is TK-10 renal. As to conditions: 10 µM unless noted.
A further assay concerns ACHN renal. As to conditions: 10 µM unless noted.
The subject of another assay is CAKI-1 renal. As to conditions: 10 µM unless noted.
Another assay has as its system CCRF-CEM leukemia. As to conditions: 10 µM unless noted.
Another assay relates to SR leukemia. As to conditions: 10 µM unless noted.
In another assay the test system is RPMI-8226 leukemia. As to conditions: 10 µM.
A further assay has as its system OVCAR-8 ovarian. As to conditions: 10 µM unless noted.
A further assay deals with OVCAR-5 ovarian. As to conditions: 10 µM unless noted.
Another assay has as its system OVCAR-4 ovarian. As to conditions: 10 µM unless noted.
In a further assay the test system is IGROV1 ovarian. As to conditions: 10 µM unless noted.
The subject of a further assay is OVCAR-3 ovarian. As to conditions: 10 µM unless noted.
The next assay relates to HS 578T breast. As to conditions: 10 µM unless noted.
The next assay concerns NCI/ADR-RES ovarian. As to conditions: 10 µM unless noted.
The next assay relates to MOLT-4 leukemia. As to conditions: 10 µM unless noted.

Regarding `CCCCCCCC/C=C\CCCCCCCCOc1cccc(CC(=O)NCC[N+]2(C)CCCCC2)c1`, the growth in the assay with SK-MEL-2 melanoma was 91.8%; with EKVX NSCLC, 78.7%; with SN12C renal it was 47.8%; in the assay on UO-31 renal, 86.8%; in the assay with TK-10 renal, 76.8%; in the assay with ACHN renal, 94.7%. Also, the growth was 70.3% with CAKI-1 renal; 38.5% with CCRF-CEM leukemia; 34.7% with SR leukemia; 67.1% in the assay with RPMI-8226 leukemia; 74.3% with OVCAR-8 ovarian; 39.6% with OVCAR-5 ovarian. Further, the growth in the assay with OVCAR-4 ovarian is 66.3%; in the assay with IGROV1 ovarian it was -37% (active); in the assay on OVCAR-3 ovarian, 89.9%; with HS 578T breast, 73.9%; in the assay with NCI/ADR-RES ovarian, 102%.
As for `COc1ccc(NS(=O)(=O)c2ccc(-c3cnc(C4CC4)o3)cc2)cc1`, the growth was 46.6% with SK-MEL-2 melanoma; 69.9% with EKVX NSCLC; 81.5% in the assay on SN12C renal; 69.8% in the assay on UO-31 renal; 79.8% with TK-10 renal; 80.6% in the assay with ACHN renal. The growth was 48.3% in the assay on CAKI-1 renal; 76.2% in the assay on CCRF-CEM leukemia; 48.6% in the assay on MOLT-4 leukemia; 40.8% with SR leukemia; 74.9% with RPMI-8226 leukemia; 81.5% with OVCAR-8 ovarian. Also, the growth is 78.6% in the assay on OVCAR-5 ovarian; 60.8% in the assay with OVCAR-4 ovarian; 62.8% with IGROV1 ovarian; 27.4% with OVCAR-3 ovarian; 42.4% in the assay on HS 578T breast; 30.3% with NCI/ADR-RES ovarian.
Consider `CCCCCCCCCCCCCCn1c2ccccc2c2c3c(c4c5cc(OC)ccc5oc4c21)C(=O)NC3=O`, for which the growth in the assay on SK-MEL-2 melanoma is 113%; in the assay with EKVX NSCLC, 105%; in the assay with SN12C renal, 101%; in the assay on UO-31 renal, 88.5%; with TK-10 renal, 109%; in the assay on ACHN renal it was 103%. Also, the growth with CAKI-1 renal is 93.2%; in the assay on CCRF-CEM leukemia it was 103%; in the assay with MOLT-4 leukemia it was 123%; in the assay on RPMI-8226 leukemia, 112%; in the assay on OVCAR-8 ovarian, 103%; with OVCAR-5 ovarian, 100%. In addition, the growth in the assay with IGROV1 ovarian was 106%; in the assay with OVCAR-3 ovarian, 110%; in the assay on HS 578T breast, 95.6%; with NCI/ADR-RES ovarian, 107%.
Consider `COC(=O)c1c2c(c(C)[n+]([O-])c1C)C(=O)C=C(NCc1cccc(Cl)c1)C2=O`, for which the growth was -32.8% (active) with SK-MEL-2 melanoma; -57.3% (active) in the assay on EKVX NSCLC; -90.7% (active) in the assay with SN12C renal; -18.5% (active) in the assay on UO-31 renal; 14.5% in the assay on TK-10 renal; -44.8% (active) with ACHN renal. The growth with CAKI-1 renal was -14.3% (active); with CCRF-CEM leukemia it was -11.2% (active); in the assay on MOLT-4 leukemia it was -34.8% (active); in the assay on SR leukemia, 1.95% (active); in the assay with RPMI-8226 leukemia, -31.9% (active); with OVCAR-8 ovarian, -14.4% (active). In addition, the growth with OVCAR-5 ovarian was -87.2% (active); in the assay with IGROV1 ovarian, -53.9% (active); in the assay with OVCAR-3 ovarian, -35.7% (active); in the assay with HS 578T breast, -23.2% (active); in the assay with NCI/ADR-RES ovarian, -12.7% (active).
For `COC(=O)c1c2c(c(C)[n+]([O-])c1C)C(=O)C(NCc1ccc(O)cc1)=CC2=O`, the growth in the assay with SK-MEL-2 melanoma is -12.5% (active); in the assay on EKVX NSCLC, -34.5% (active); in the assay on SN12C renal, -89.9% (active); in the assay on UO-31 renal, 6.95% (active); in the assay with TK-10 renal, 74.1%; in the assay with ACHN renal, 8.06% (active). In addition, the growth was 7.36% (active) in the assay on CAKI-1 renal; 6.08% (active) in the assay on CCRF-CEM leukemia; -1.35% (active) with MOLT-4 leukemia; 11.1% in the assay with SR leukemia; -2.15% (active) in the assay on RPMI-8226 leukemia; 5.26% (active) in the assay on OVCAR-8 ovarian. Besides, the growth with OVCAR-5 ovarian is -17% (active); with OVCAR-4 ovarian it was -97.4% (active); in the assay with IGROV1 ovarian it was -45% (active); in the assay with OVCAR-3 ovarian it was -33.1% (active); in the assay on HS 578T breast it was -22.5% (active); in the assay with NCI/ADR-RES ovarian it was -6.46% (active).
Consider `O=c1oc2ccccc2cc1-c1csc(N=Nc2c(O)[nH]c3ccc(Br)cc23)n1`, for which the growth with SK-MEL-2 melanoma is 107%; with EKVX NSCLC, 95.8%; in the assay with SN12C renal, 98.7%; in the assay with UO-31 renal it was 86.3%; in the assay on TK-10 renal, 111%; in the assay with ACHN renal, 97.9%. Besides, the growth in the assay with CAKI-1 renal is 93.4%; in the assay with CCRF-CEM leukemia it was 97.2%; with MOLT-4 leukemia, 120%; with SR leukemia, 114%; in the assay with RPMI-8226 leukemia, 109%; in the assay with OVCAR-8 ovarian, 102%. Moreover, the growth in the assay on OVCAR-5 ovarian was 97.6%; in the assay with IGROV1 ovarian, 99.8%; in the assay with OVCAR-3 ovarian it was 108%; with HS 578T breast, 93.3%; in the assay on NCI/ADR-RES ovarian, 103%.
Consider `COc1ccc(/C=C2\Oc3cc(C)c(Cl)cc3C2=O)cc1OC`, for which the growth in the assay on SK-MEL-2 melanoma is 109%; with EKVX NSCLC, 94%; in the assay on SN12C renal, 95%; in the assay with UO-31 renal it was 89.5%; with TK-10 renal, 112%; in the assay with ACHN renal, 97.9%. In addition, the growth in the assay on CAKI-1 renal was 87.2%; in the assay with CCRF-CEM leukemia, 87.4%; with MOLT-4 leukemia, 91%; with SR leukemia, 73.2%; in the assay with RPMI-8226 leukemia, 89.9%; with OVCAR-8 ovarian, 102%. Also, the growth is 98.3% in the assay on OVCAR-5 ovarian; 82.3% in the assay with OVCAR-4 ovarian; 103% with IGROV1 ovarian; 108% in the assay on OVCAR-3 ovarian; 109% in the assay on HS 578T breast; 107% in the assay on NCI/ADR-RES ovarian.
On to `CCCCCCCC/C=C\CCCCCCCCOc1cccc(CC(=O)NCC[N+]2(C)CCOCC2)c1`, for which the growth is 104% in the assay with SK-MEL-2 melanoma; 94.6% in the assay with EKVX NSCLC; 81.5% in the assay on SN12C renal; 82.1% in the assay on UO-31 renal; 75.1% in the assay on TK-10 renal; 94% with ACHN renal. The growth in the assay with CAKI-1 renal was 70.1%; in the assay with CCRF-CEM leukemia it was 61.6%; with MOLT-4 leukemia, 72.1%; in the assay on SR leukemia it was 55.7%; in the assay with RPMI-8226 leukemia, 96.4%; in the assay on OVCAR-8 ovarian, 93.8%. Besides, the growth in the assay with OVCAR-5 ovarian is 65.5%; in the assay on OVCAR-4 ovarian, 90.3%; in the assay with IGROV1 ovarian it was 0.48% (active); with OVCAR-3 ovarian, 98.7%; with HS 578T breast, 80.9%; in the assay on NCI/ADR-RES ovarian, 112%.
Regarding `COc1ccc(OC)c(/C=C2\Oc3cc(O)ccc3C2=O)c1`, the growth with SK-MEL-2 melanoma was 98.6%; with EKVX NSCLC, 91.4%; with SN12C renal it was 85.8%; in the assay with UO-31 renal it was 60.3%; in the assay with TK-10 renal, 103%; in the assay on ACHN renal it was 68.3%. Besides, the growth in the assay on CAKI-1 renal is 93.7%; in the assay with CCRF-CEM leukemia, 96.1%; with MOLT-4 leukemia, 100%; in the assay with SR leukemia, 75.7%; with RPMI-8226 leukemia it was 92.2%; with OVCAR-8 ovarian, 85.6%. Further, the growth in the assay with OVCAR-5 ovarian was 101%; in the assay on OVCAR-4 ovarian, 86.7%; in the assay with IGROV1 ovarian, 89.3%; in the assay on OVCAR-3 ovarian, 95.8%; with HS 578T breast, 80.8%; with NCI/ADR-RES ovarian, 92.9%.
